Screening data deposited in PubChem by National Center for Advancing Translational Sciences (NCATS).
Pf growth 48h: P. falciparum growth inhibition at 48 hours (one generation); P. falciparum luciferase growth in erythrocytes, 48 h; Potency, µM (highest dose often 28.7 µM), without a hit: top-dose activity change, negative = inhibition, actives largely listed as inhibitors; hit rate 5.9% among 310,000; further: on the % scale 0 is the no-effect control and ±100 the full control effect
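Parasite viability was followed by luminescence of a genomically integrated firefly luciferase. Cultures held 0.1% parasitemia at 2% hematocrit (final), incubated under 5% CO2 at 37 C.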
SARS PLpro yeast: SARS-CoV PLP inhibition in yeast. S. cerevisiae expressing SARS-CoV PLpro, growth rescue. Potency, µM (doses to about 32.9 µM), inactives show at the highest dose activity, positive = growth rescue, actives largely listed as activators. hit rate 0.19% among 330,000. AID 485353; calls by dose curve; further: 0% is about no effect; nearly all actives have a fitted effect of over 55% in size
NS1 inh: influenza NS1 inhibition; Potency, µM (top dose mostly 46.1 µM), for inactives: top-dose activity, positive = more growth; hit rate 0.4% among 270,000; AID 2326; calls by dose curve; further: actives are rising curves; nearly all actives have a fitted effect of over 50% in size
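A cell-based growth assay was used: compounds that relieve NS1-induced slow growth of budding yeast raise OD600. Assay medium was yeast nitrogen base with ammonium sulphate and -URA supplement, pH 6.0, with 2% galactose.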
Pf growth 96h: P. falciparum growth inhibition at 96 hours. hit rate 6.9% among 320,000. P. falciparum luciferase reporter growth, 96 h. Potency, µM (top dose mostly 28.7 µM), for the others: top-dose activity change, negative = inhibition, actives largely listed as inhibitors; further: on the % scale 0 is the no-effect control and ±100 the full control effect
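Readout is luminescence from an integrated firefly luciferase in P. falciparum. Red cells, 2% hematocrit and 0.05% parasitemia final, were cultured with compound through two parasite generations (96 hours) at 37 C, 5% CO2.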
Active calls of the source: *; ? = inconclusive; . = no result shown; [ ] = dose if it differs, or a comment. Shown are actives, neighbours in structure and some others; about 10% of the full set was active somewhere. Unless noted, the call rests on the fitted dose curve; in most records, active means well fitted inhibition curve with a large enough effect; inconclusive means small, poorly fitted or top-dose-only effect, or another doubt; inactive means no such curve, though single readings can be large or run the other way. Potency means the concentration at half of the fitted maximal effect.

SMILES	Pf growth 48h	SARS PLpro yeast	NS1 inh	Pf growth 96h
S=C(Nc1cc(Cl)cc(Cl)c1)NC1CCN(Cc2ccccc2)CC1	5.9µM*	2%	-6%	?
Cc1nc(CN(C)C(=O)c2cc(COc3ccc4ncccc4c3)on2)cs1	-18%	-1%	-3%	-23%
COc1ccc(-c2cc(C(=O)N3CCOCC3)c3cc(C)ccc3n2)cc1	23%	-5%	-32%	.
CC(OC(=O)CCC(=O)c1ccc(Cl)s1)C(=O)NC1(C#N)CCCCC1 (stereo not drawn)	32%	1%	.	44%
CN1CCc2c(sc3nc(SCC(N)=O)n(-c4ccc(Cl)cc4)c(=O)c23)C1	29%[0.00184 µM]	0%	7%	?
CCn1cc(C(=O)N[C@@H](CCSC)C(=O)NCCCO)c(=O)c2cc3c(cc21)OCO3	?	2%	4%	?
Cc1ccccc1-c1nn(-c2ccc(F)cc2F)cc1CNCCN(C)C	?	-2%	8%	13µM*
COc1ccc(/C=N/Nc2nnc(-c3ncc[nH]3)c3ccccc23)cc1	98%	0%	3%	189%
CCOc1ccc(NC(=O)COC(=O)Cn2cnc3ccccc32)cc1	.	-4%	.	.
OCCN(CC#CC(O)(c1ccccc1)c1ccccc1)CCO	8%	-1%	3%	31%
COC(=O)c1cc(S(=O)(=O)N2CCN(c3ccc(C(C)=O)cc3)CC2)cn1C	-9%	0%	-6%	15%
CCCCC[C@H](O)/C=C\[C@@H]1[C@H](O)CC(=O)[C@@H]1CCCCCCC(=O)O	?	.	.	5.1µM*
O=[N+]([O-])c1ccc(NC(=S)NCCc2ccc(F)cc2)cc1	10µM*	-87%	-39%	5.2µM*
Cc1ccc(S(=O)(=O)N2CCCCC2)cc1C(=O)NCCN1CCOCC1	17%	7%	.	-7%
COc1ccc2cc(C(=O)C3CCCN(C(=O)C4=NN(C)C(=O)CC4)C3)ccc2c1 (stereo not drawn)	0%	2%	-4%	5.2µM*
O=C1CCCc2c1cc(C(=O)Nc1ccc(Br)cn1)c(=O)n2-c1ccccc1	4.1µM*	-7%	-8%	39%
O=C(CNC1CCCCC1)Nc1cccc(C(F)(F)F)c1	-23%	23%	-5%	9.3µM*
NC(=O)c1cc([N+](=O)[O-])ccc1NCC1CCCCC1	-68%	-13%	.	?
CCOc1cccc(CNCCO)c1OCc1ccc(Cl)cc1Cl	?	9%	-4%	?
COc1ccc(CNC(=O)CN2CCN(S(=O)(=O)c3c(C)c(C)cc(C)c3C)CC2)cc1OC	.	-10%	.	.
COc1ccccc1CN1C(=O)c2cccc3cccc(c23)C1=O	-6%	-24%	-5%	16%
COC(=O)C1=C(c2ccc(F)cc2F)C[C@@H]2CC[C@H]1N2C(=O)N1CCC(O)(c2ccc(Cl)cc2)CC1	9.3µM*	1%	.	?
O=S(=O)(c1ccc(Br)cc1)N1CCN(c2ccccc2)CC1	10µM*	-3%	1%	-17%
CCOC(=O)N1CCN(C(=O)c2ccc(Cl)c(NC(=O)c3cccs3)c2)CC1	10µM*	-1%	.	?
COc1cccc(CN2CCCCC2c2cccnc2)c1 (stereo not drawn)	?	3%	-12%	10%
SMILES	Pf growth 48h	SARS PLpro yeast	NS1 inh	Pf growth 96h
Cc1ccc(C(=O)Nc2cccc(NC(=O)c3ccc(C)c([N+](=O)[O-])c3)n2)cc1[N+](=O)[O-]	1.7µM*	-3%	-1%	?
O=C1NC(c2cn(-c3ccccc3)nc2-c2cccs2)C(C(=O)c2cccnc2)C(O)(C(F)(F)F)N1 (stereo not drawn)	.	3%	-51%	13µM*
CCOc1ccc(N2C(=O)CC(NCCNc3ccc([N+](=O)[O-])cn3)C2=O)cc1 (stereo not drawn)	3%	-5%	10%	0.83µM*
Oc1cccc[c]1[Hg][Cl]	1.1µM*	.	.	1.1µM*
O=C(CSc1nc2c(c(=O)[nH]1)CCC2)Nc1cccc(F)c1	-10%	0%	0%	?
O=C(Nc1ccc(Oc2ccccc2)cc1)c1cnc2n(c1=O)CCS2	.	-7%	4%	13µM*
Cc1oc2c(CN3CCCC3)c(O)ccc2c(=O)c1-c1ccc(Br)cc1	9.3µM*	-1%	-11%	?
